Records with an inconclusive call do not appear. Activity calls are given as the source filed them. Calls follow the shape of the dose curve; as a rule, active = well fitted inhibition curve with a large enough effect; inconclusive = small, poorly fitted or top-dose-only effect; inactive = no such curve, though single readings can be large or run the other way.

Chain of Luciferin 4-monooxygenase (Photinus pyralis) (P08659 whole entry, looked up): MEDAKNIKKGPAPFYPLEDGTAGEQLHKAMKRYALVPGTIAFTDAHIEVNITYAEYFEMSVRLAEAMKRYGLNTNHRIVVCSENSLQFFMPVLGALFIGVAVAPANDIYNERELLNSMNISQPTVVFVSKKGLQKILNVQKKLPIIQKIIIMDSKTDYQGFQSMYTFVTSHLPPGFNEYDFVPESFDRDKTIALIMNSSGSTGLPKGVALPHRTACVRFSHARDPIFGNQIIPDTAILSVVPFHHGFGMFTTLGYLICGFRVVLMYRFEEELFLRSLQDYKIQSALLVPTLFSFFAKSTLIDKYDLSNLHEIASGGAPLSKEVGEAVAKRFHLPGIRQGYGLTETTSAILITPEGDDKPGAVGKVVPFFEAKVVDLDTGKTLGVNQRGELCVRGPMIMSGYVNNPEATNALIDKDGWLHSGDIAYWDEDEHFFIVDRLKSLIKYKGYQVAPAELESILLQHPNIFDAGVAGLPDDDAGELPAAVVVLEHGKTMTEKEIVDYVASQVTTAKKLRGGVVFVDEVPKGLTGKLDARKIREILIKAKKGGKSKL

The target of the experiment is Luciferin 4-monooxygenase (Photinus pyralis) (UniProt P08659). The experiment is described as follows: FLuc inhibitory activity for the follow-up compounds in a biochemical assay with Km concentrations of substrate. The conditions noted are these: purified FLuc, Km substrates, luminescence; series mostly up to 57.5 µM. The procedure, abridged:
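qHTS: compounds titrated 12 points (~60 uM to 0.3 nM) against 10 uM D-luciferin and 10 uM ATP. Reaction started with 10 nM enzyme in Tris acetate pH 7.5 buffer with Mg acetate, Tween-20, BSA; luminescence imaged.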
As for `Cc1c(C)c2ccc(OCC(=O)Nc3ccccn3)c(C)c2oc1=O`, the Potency is 0.0116 µM (active).

`O=C(Cc1ccccc1)Nc1ccc(C(=O)Nc2ccccc2C(=O)O)cc1`: the Potency was 20.6 µM (active).

As for `O=C(Nc1cccc(-c2nc3ccccc3s2)c1)C1=COCCO1`, the Potency was 18.3 µM (active).

As to `CN(C)S(=O)(=O)c1ccc(C(=O)Nc2ccccc2C(=O)O)cc1`, the Potency is 13 µM (active).

Regarding `COc1ccc(C(=O)Nc2cccc(C(=O)O)c2)cc1S(=O)(=O)N1CCCC1`, the Potency is 5.17 µM (active).

For the molecule `CCOC(=O)N1CCN(CC(=O)Nc2nc3ccc(OC)cc3s2)CC1`, the Potency result is “inactive”.

For the molecule `COc1ccc2nc(NC(=O)CCc3nc(-c4ccccc4F)no3)sc2c1`, the Potency entry was “inactive”.

On to `O=C(Nc1ccccc1C(=O)O)c1ccc(NC(=O)C2CC2)cc1`, for which the Potency is 2.59 µM (active).

As to `CCn1c(C)nc2cc(-c3nc4n(n3)Cc3ccccc3-4)ccc21`, the Potency is 0.0231 µM (active).

Consider `CC(C)C(=O)Nc1cccc(C(=O)Nc2ccccc2C(=O)O)c1`, for which the Potency was 5.8 µM (active).

As to `Nc1ccccc1-c1nc2ccccc2s1`, the Potency is 8.19 µM (active).

On to `O=C(Nc1ccccc1C(=O)O)c1cccc(S(=O)(=O)N2CCCC2)c1`, for which the Potency was 13 µM (active).

For `O=C(Cc1ccccc1)Nc1ccccc1C(=O)Nc1ccc(C(=O)O)cc1`, the Potency entry was “inactive”.

As to `CCOc1ccc(C(=O)Nc2ccccc2C(=O)O)cc1`, the Potency was 1.46 µM (active).

Regarding `O=C(O)c1ccc(NC(=O)c2ccccc2NC(=O)c2cccc(Br)c2)cc1`, the Potency was 14.6 µM (active).

Consider `COc1ccc2nc(NC(=O)c3cccc(S(=O)(=O)N4CCOCC4)c3)sc2c1`, for which the Potency was 20.6 µM (active).

On to `Nc1ccc(-c2nc3cc(N)ccc3s2)cc1`, for which the Potency was 0.819 µM (active).

These data come from PubChem BioAssay AID602357 (National Center for Advancing Translational Sciences (NCATS), 2012).
